Inconclusive results are not listed. Activity calls are given as the source filed them. Calls come from the whole dose curve; as a rule, active = well fitted cell-killing curve with a large enough effect in the repeat runs; inconclusive = weak or mixed curves, or effect the other way; inactive = no such curve, though single readings can be large or run the other way.
% is set by controls: 0 for no effect and ±100 for the full control effect; potency is the fitted concentration of half-maximal effect.

The nature of this test: qHTS assay to identify small molecule antagonists of the glucocorticoid receptor (GR) signaling pathway - cell viability counter screen (AID 720693). Note: nearly all actives have a fitted effect of over 55% in size. The following applies: GR-bla HeLa viability, CellTiter-Glo luminescence, 18 h, with 5 nM dexamethasone present; series mostly up to 58.5 µM; viability change, negative = cytotoxic: at the top concentration. The source says:
National Center for Advancing Translational Sciences [NCATS]
NIH Chemical Genomics Center [NCGC]
U.S. Environmental Protection Agency [EPA]
National Institutes of Environmental Health Sciences [NIEHS]
National Toxicology Program [NTP]
U.S. Food and Drug Administration [FDA]
The Glucocorticoid receptor (GR) is one of the members of the nuclear receptor family of ligand-dependent transcription factors. GR plays a critical role in carbohydrate, protein and lipid metabolisms and programmed cell death. CellSensor GR-bla HeLa cell line (Invitrogen) contains a beta-lactamase reporter gene under the control of the glucocorticoid response element stably integrated into HeLa cells, a cervical cancer cell line that expresses glucocorticoid receptor. The activation of the reporter gene under culture conditions can be detected by fluorescence intensity. This cell line has been used to screen the Tox21 10K compound library and to identify the compounds that inhibit the GR signaling. The cytotoxicity of the Tox21 compound library against the GR-bla HeLa cell line was tested in parallel by measuring the cell viability using CellTiter-Glo assay in the same wells.
Tox21 Assay Protocol Summary:
The GR-bla HeLa cells were dispensed at 1500 cells/5 ul/well in 1536-well black wall/clear bottom plates using a Multidrop Combi (ThermoFisher Scientific, Waltham, MA) dispenser. After the assay plates were incubated at a 37 C/5% CO2 incubator for 4 hours, 23 nL of compounds dissolved in DMSO, positive controls or DMSO only was transferred to the assay plate by a pintool station (Kalypsys, San Diego, CA), followed by addition of 1 uL of dexamethasone (5 nM, final concentration in the well). The plates were incubated at 37 C for 18 hours. After 1 uL of LiveBLAzerTM B/G FRET substrate was added using a Flying Reagent Dispenser (Aurora Discovery, San Diego, CA), the plates were incubated at room temperature (RT) for 2 hours, and fluorescence intensity was measured by an Envision plate reader (PerkinElmer, Shelton, CT). After measurement of bla assay, 3 ul CellTiter-Glo (Promega, Madison, WI) was added to measure the cytotoxicity and the plates were then incubated at RT for 30 min. The luminescence was measured using a ViewLux (Perkin Elmer) plate reader.
On the technique in general: qHTS replaces the single test concentration by a dilution series.
On to `CO/N=C(/C(=O)N[C@@H]1C(=O)N2C(C(=O)O)=C(COC(N)=O)CS[C@H]12)c1ccco1`, for which the Potency result is “inactive”. For `CC[N+](CC)(CCNC(=O)C(=O)NCC[N+](CC)(CC)Cc1ccccc1Cl)Cc1ccccc1Cl`, the “viability change, negative = cytotoxic” value was 4.83% (inactive). On to `CC(=O)c1ccc([N+](=O)[O-])cc1`, for which the “viability change, negative = cytotoxic” value was 23.3% (inactive). In the case of `C[C@@H](O[C@H]1OCCN(Cc2n[nH]c(=O)[nH]2)[C@H]1c1ccc(F)cc1)c1cc(C(F)(F)F)cc(C(F)(F)F)c1`, the Potency is 21.3 µM (active). On to `CC1(C)[C@@H](OC(=O)CCC(=O)O)CC[C@]2(C)[C@H]3C(=O)C=C4[C@@H]5C[C@@](C)(C(=O)O)CC[C@]5(C)CC[C@@]4(C)[C@]3(C)CC[C@@H]12`, for which the “viability change, negative = cytotoxic” value was -13% [at 27 µM] (inactive). The same measure, in the same setting: the value for `CCCCCC#CC(=O)OC` was -0.387% (inactive). Turning to `O=C1c2ccccc2C(=O)C1c1ccc(Br)cc1`, the “viability change, negative = cytotoxic” value was 7.99% (inactive). The same measure, in the same setting: the value for `CC(=O)OCCN(CCOC(C)=O)c1ccc(N=Nc2ccc([N+](=O)[O-])cc2C#N)cc1` was -21.5% (inactive); that for `C=C(C)[C@@H]1CCC2=CCC[C@@H](C)[C@]2(C)C1` was -3.69% (inactive). Regarding `CC(C)C[C@H](NC(=O)[C@H](CCc1ccccc1)NC(=O)CN1CCOCC1)C(=O)N[C@@H](Cc1ccccc1)C(=O)N[C@@H](CC(C)C)C(=O)[C@@]1(C)CO1`, the Potency was 5.35 µM (active). Take `CC(C)C=O`: the “viability change, negative = cytotoxic” value was 11.8% [at 78.9 µM] (inactive).

With `NC1[C@H]2CN(c3nc4c(cc3F)c(=O)c(C(=O)O)cn4-c3ccc(F)cc3F)C[C@@H]12` (stereo not given in full), the “viability change, negative = cytotoxic” value was 15.9% (inactive). Still for that read-out and setting: next, `CCOC(=O)c1ccc(C#Cc2ccc3c(c2)C(C)(C)CCS3)nc1`: -9.79% (inactive); `CC(C)C(O)(c1ccc(OC(F)(F)F)cc1)c1cncnc1` (stereo not given): -10.6% (inactive); `CCN(CC)CCNC(=O)COc1ccc(OC)cc1`: 0.362% (inactive). Same read-out and setting: the value for `CCCC(=O)C(=O)O` was 5.08% (inactive); that for `Oc1cccc(Nc2ccccc2)c1` was -21.3% [at 78.9 µM] (inactive). Regarding `CC(C)=CC(=O)C=C(C)C`, the “viability change, negative = cytotoxic” value was 8.25% (inactive). For the compound `O=C(/C=C/c1ccc(O)c(O)c1)O[C@@H]1C[C@@](OC(=O)/C=C/c2ccc(O)c(O)c2)(C(=O)O)C[C@@H](O)[C@@H]1O`, the “viability change, negative = cytotoxic” value was -2.36% (inactive). On the same count and under the same terms, next, `CCCCCCC(C)(C)C(=O)O`: -3.03% (inactive). The same measure, in the same setting: the value for `Nc1cccc2c1CN(C1CCC(=O)NC1=O)C2=O` (stereo not given) was 14.4% (inactive). The same measure, in the same setting: the value for `COC(=O)CCS` was -0.256% (inactive).

`Cc1cc(=O)c2c(O)c3c(O)cc(=O)c4c3c3c(cc(O)c1c23)C(C)(C)C=4O`: the Potency was 1.69 µM (active).

As for `CCC=CC#N`, the “viability change, negative = cytotoxic” value was -2.02% (inactive). As for `O=C(O)CCC(=O)C(=O)O`, the Potency result is “inactive”. With `O=C(O)CCCCCCCCCCCBr`, the “viability change, negative = cytotoxic” value is -21.5% (inactive). Still for that read-out and setting: the value for `CCOc1ccccc1O[C@H](c1ccccc1)[C@H]1CNCCO1` was -1.34% (inactive); that for `CN(C)CCN1C(=O)c2ccccc2N(C)c2ccccc21` was 1.07% (inactive). In the case of `C[C@@H](O)[C@H]1C(=O)N2C(C(=O)O)=C([C@H]3CCCO3)S[C@H]12`, the “viability change, negative = cytotoxic” value was 0.892% (inactive). On to `Clc1ccc(Nc2nnc(Cc3ccncc3)c3ccccc23)cc1`, for which the Potency entry is “inactive”.

Take `O=C(O)C[C@H](NC(=O)OCc1ccccc1)C(=O)O`: the “viability change, negative = cytotoxic” value was 9.93% (inactive). Still for that read-out and setting: next, `O=C1c2ccccc2C(=O)C1c1nc2ccccc2c(Br)c1O`: 14.3% (inactive); `O=[N+]([O-])c1ccc(Nc2ccc(Nc3ccccc3)c(S(=O)(=O)O)c2)c([N+](=O)[O-])c1`: 3.65% (inactive). For `COC(=O)CS`, the “viability change, negative = cytotoxic” value was 0.0706% (inactive). Take `O=C1NCCN1CCO`: the “viability change, negative = cytotoxic” value is -5.97% [at 78.9 µM] (inactive). The same measure, in the same setting: next, `CCOC(=O)C1=C(C)NC(C)=C(C(=O)OC)C1c1cccc(Cl)c1Cl` (stereo not given): -16.3% (inactive); `C=C(C)C(=O)OCCCCCCCCCCCCC`: 1.15% (inactive). The same measure, in the same setting: next, `C=CC(=O)[O-].C=CC(=O)[O-].[Zn+2]`: 18.9% (inactive); `O=C(/C=C/c1ccccc1)OCCc1ccccc1`: -9.12% (inactive). Same read-out and setting: the value for `O=C1NC(=O)c2cc([N+](=O)[O-])ccc21` was 12.2% [at 78.9 µM] (inactive).

The values above are taken from PubChem BioAssay (Tox21).
